Laboratory results: PubChem BioAssay (EPA / NIEHS)
Several values for one entry are separate records, joined by “and”; a condition that tells them apart may be missing. Identical values can stand only once. Where a structure was tested more than once in an assay, its records may differ in their call. Activity calls are given as the source filed them. The calls were made as follows: active = hit-call score of the fitted dose curve at least 0.9, where 1 is the maximum; inactive = score below 0.9.

Columns and labels:
[1] = read-out: Urokinase-type plasminogen activator receptor (uPAR), PLAUR (gene 5329); experiment: BSK_4H_uPAR: BioMAP Diversity Plus: 4H Assay for Urokinase-type plasminogen activator receptor (uPAR) Biomarker Activity (AID 2283030); conditions: primary human endothelial cells (HUVEC); actives raise or lower the signal
In short: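 HUVEC, 24 h post-dose; uPAR by ELISA; bidirectional fit vs DMSO baseline.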

[2] = read-out: Vascular endothelial growth factor receptor 2 (Homo sapiens) (UniProt P35968); experiment: BSK_4H_VEGFRII: BioMAP Diversity Plus: 4H Assay for Vascular endothelial growth factor receptor 2 (VEGFR2) Biomarker Activity (AID 2283031); conditions: primary human endothelial cells (HUVEC); actives raise or lower the signal;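 as to AC50: cell-surface VEGFR2 protein level quantified by ELISA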
In short: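 HUVEC (human primary), 4H system; 24 h post-dose; VEGFRII by ELISA; bidirectional curve fit vs DMSO baseline; gain or loss of signal scored.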

[3] = read-out: Human Leukocyte Antigen - DR isotype (HLADR), HLA-DRA (gene 3122); experiment: BSK_BE3C_HLADR: BioMAP Diversity Plus: BE3C Assay for Human Leukocyte Antigen - DR isotype (HLADR) Biomarker Activity (AID 2283032); conditions: primary human bronchial epithelial cells; actives raise or lower the signal
In short: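 Cell-surface HLA-DR ELISA readout at 24 h after dosing in the BE3C primary human lung bronchial epithelial system; gain or loss of signal against DMSO, with parallel sulforhodamine B staining of total protein for overt cytotoxicity.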

[4] = read-out: Vascular cell adhesion molecule 1 (VCAM1), VCAM1 (gene 7412); experiment: BSK_4H_VCAM1: BioMAP Diversity Plus: 4H Assay for Vascular cell adhesion molecule 1 (VCAM1) Biomarker Activity (AID 2283033); conditions: primary human endothelial cells (HUVEC); actives raise or lower the signal
In short: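 VCAM-1 ELISA read 24 h after chemical dosing of HUVEC in the BioMAP 4H system, with gain or loss of signal fitted relative to DMSO. Parallel SRB staining (560 nm) checked overt cytotoxicity.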

[5] = read-out: Monokine induced gamma interferon (MIG), CXCL9 (gene 4283); experiment: BSK_BE3C_MIG: BioMAP Diversity Plus: BE3C Assay for Monokine induced gamma interferon (MIG) Biomarker Activity (AID 2283035); conditions: primary human bronchial epithelial cells; actives raise or lower the signal
In short: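 Dose cells (human primary bronchial epithelial), incubate 24 h, quantify MIG by ELISA, then fit concentration–response in both directions relative to DMSO control.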

[6] = read-out: Transforming growth factor beta 1 (TGFb1), TGFB1 (gene 7040); experiment: BSK_BE3C_TGFb1: BioMAP Diversity Plus: BE3C Assay for Transforming growth factor beta 1 (TGFb1) Biomarker Activity (AID 2283036); conditions: primary human bronchial epithelial cells; actives raise or lower the signal
In short: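 ELISA readout of TGF-b1 from human lung bronchial epithelial primary cells, taken 24 h post-treatment. Gain or loss of signal fitted relative to DMSO baseline, with parallel SRB staining for overt cytotoxicity.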

[7] = read-out: Plasminogen activator inhibitor-1 (PAI1), SERPINE1 (gene 5054); experiment: BSK_BE3C_PAI1: BioMAP Diversity Plus: BE3C Assay for Plasminogen activator inhibitor-1 (PAI1) Biomarker Activity (AID 2283037); conditions: primary human bronchial epithelial cells; actives raise or lower the signal
In short: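 PAI-1 was measured by ELISA in human primary bronchial epithelial cultures 24 h after chemical dosing, with cytotoxicity checked by SRB total-protein staining in parallel cultures. Activity was fitted in both directions relative to DMSO.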

[8] = read-out: urokinase plasminogen activator (uPA), PLAU (gene 5328); experiment: BSK_BE3C_uPA: BioMAP Diversity Plus: BE3C Assay for urokinase plasminogen activator (uPA) Biomarker Activity (AID 2283038); conditions: primary human bronchial epithelial cells; actives raise or lower the signal
In short: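 ELISA read-out of uPA in human lung primary bronchial epithelial cultures, 24 h post-dosing. Gain or loss of signal fitted bidirectionally relative to DMSO baseline; cytotoxicity checked in parallel cultures via SRB total protein stain.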

[9] = read-out: Urokinase-type plasminogen activator receptor (uPAR), PLAUR (gene 5329); experiment: BSK_BE3C_uPAR: BioMAP Diversity Plus: BE3C Assay for Urokinase-type plasminogen activator receptor (uPAR) Biomarker Activity (AID 2283039); conditions: primary human bronchial epithelial cells; actives raise or lower the signal
In short: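 uPAR levels were measured by ELISA after 24 h compound treatment of primary human bronchial epithelial cells, fitted in both directions relative to DMSO. Parallel SRB staining served as the cytotoxicity read-out.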

[10] = read-out: Interleukin-6 (IL6), IL6 (gene 3569); experiment: BSK_CASM3C_IL6: BioMAP Diversity Plus: CASM3C Assay for Interleukin-6 (IL6) Biomarker Activity for (AID 2283040); conditions: primary human coronary artery smooth muscle cells; actives raise or lower the signal
[11] = read-out: Tissue plasminogen activator (tPA), PLAT (gene 5327); experiment: BSK_BE3C_tPA: BioMAP Diversity Plus: BE3C Assay for Tissue plasminogen activator (tPA) Biomarker Activity (AID 2283041); conditions: primary human bronchial epithelial cells; actives raise or lower the signal
In short: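 tPA measured by ELISA 24 h after dosing human primary bronchial epithelial cells (BE3C system). Changes in either direction were fitted against DMSO. Parallel cultures were stained with SRB to flag overt cytotoxicity.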

[12] = read-out: Interleukin-8 (IL8), CXCL8 (gene 3576); experiment: BSK_CASM3C_IL8: BioMAP Diversity Plus: CASM3C Assay for Interleukin-8 (IL8) Biomarker Activity (AID 2283042); conditions: primary human coronary artery smooth muscle cells; actives raise or lower the signal;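 also: IL-8 protein level quantified by ELISA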
[13] = read-out: Human Leukocyte Antigen - DR isotype (HLADR), HLA-DRA (gene 3122); experiment: BSK_CASM3C_HLADR: BioMAP Diversity Plus: CASM3C Assay for Human Leukocyte Antigen - DR isotype (HLADR) Biomarker Activity (AID 2283043); conditions: primary human coronary artery smooth muscle cells; actives raise or lower the signal;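 also: cell-surface HLA-DR protein level quantified by ELISA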
[14] = read-out: Macrophage colony-stimulating factor (MCSF), CSF1 (gene 1435); experiment: BSK_CASM3C_MCSF: BioMAP Diversity Plus: CASM3C Assay for Macrophage colony-stimulating factor (MCSF) Biomarker Activity (AID 2283044); conditions: primary human coronary artery smooth muscle cells; actives raise or lower the signal;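 also: M-CSF protein amount quantified by ELISA after 24 h exposure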
[15] = read-out: Low-density lipoprotein receptor (LDLR), LDLR (gene 3949); experiment: BSK_CASM3C_LDLR: BioMAP Diversity Plus: CASM3C Assay for Low-density lipoprotein receptor (LDLR) Biomarker Activity (AID 2283045); conditions: primary human coronary artery smooth muscle cells; actives raise or lower the signal;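 also: LDLR protein level on the cell surface quantified by ELISA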
[16] = read-out: Monocyte Chemoattractant Protein-1 (MCP1), CCL2 (gene 6347); experiment: BSK_CASM3C_MCP1: BioMAP Diversity Plus: CASM3C Assay for Monocyte Chemoattractant Protein-1 (MCP1) Biomarker Activity (AID 2283046); conditions: primary human coronary artery smooth muscle cells; actives raise or lower the signal;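 also: MCP-1 level quantified by ELISA 24 h after dosing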
[17] = BSK_CASM3C_Proliferation: Cell Proliferation Assessment in the BioMAP Diversity Plus: CASM3C Assay (AID 2283047); conditions: primary human coronary artery smooth muscle cells;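 also: sulforhodamine B total protein stain as relative cell number at 560 nm; sub-confluent cells exposed 48 h before staining; fitted both ways against DMSO so gain or loss of cell number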
[18] = read-out: Monokine induced gamma interferon (MIG), CXCL9 (gene 4283); experiment: BSK_CASM3C_MIG: BioMAP Diversity Plus: CASM3C Assay for Monokine induced gamma interferon (MIG) Biomarker Activity (AID 2283048); conditions: primary human coronary artery smooth muscle cells; actives raise or lower the signal;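 also: MIG protein level measured by ELISA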
[19] = read-out: serum amyloid A (SAA), SAA1 (gene 6288); experiment: BSK_CASM3C_SAA: BioMAP Diversity Plus: CASM3C Assay for serum amyloid A (SAA) Biomarker Activity (AID 2283049); conditions: primary human coronary artery smooth muscle cells; actives raise or lower the signal;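 also: SAA protein level quantified by ELISA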
[20] = read-out: Interferon-gamma inducible Protein 10 (IP10), CXCL10 (gene 3627); experiment: BSK_BE3C_IP10: BioMAP Diversity Plus: BE3C Assay for Interferon-gamma inducible Protein 10 (IP10) Biomarker Activity (AID 2283034); conditions: primary human bronchial epithelial cells; actives raise or lower the signal
In short: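 IP-10 quantified by ELISA in human primary bronchial epithelial cell cultures at 24 hours post-dosing. Gain or loss of signal fitted relative to DMSO; parallel SRB staining assessed overt cytotoxicity.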

Measured: AC50

O=C(c1ccccc1)C1CCCCC1
active: [11] 33.3 µM
inactive: [1] | [2] | [3] | [4] | [5] | [6] | [7] | [8] | [9] | [10] | [12] | [13] | [14] | [15] | [16] | [17] | [18] | [19]

N#CSCSc1nc2ccccc2s1
inactive: [6] | [11] | [15]
active: [1] 5.3 µM and 6.65 µM | [2] 5.06 µM and 5.42 µM | [3] 6.17 µM and 12.1 µM | [4] 5.21 µM and 12.8 µM | [20] 9.03 µM and 11.8 µM | [5] 9.86 µM and 12.2 µM | [6] 11.2 µM | [7] 4.99 µM and 11.8 µM | [8] 6.61 µM and 12.1 µM | [9] 5.42 µM and 11.5 µM | [10] 8.6 µM and 36.5 µM | [11] 5.25 µM | [12] 10.8 µM and 31.2 µM | [13] 2.62 µM and 36.7 µM | [14] 6.33 µM and 26.9 µM | [15] 8.61 µM | [16] 9.06 µM and 29.6 µM | [17] 1.33 µM and 5.49 µM | [18] 7.5 µM and 18.8 µM | [19] 4.93 µM and 33.5 µM

CCCCC(CC)CN1C(=O)C2C3C=CC(C3)C2C1=O (stereo not drawn)
inactive: [1] | [2] | [4] | [5] | [6] | [8] | [9] | [10] | [11] | [12] | [13] | [14] | [15] | [16] | [17] | [18] | [19]
active: [3] 15.7 µM | [20] 18.2 µM

CCOC(=O)COc1cc(-n2ncc(C(F)(F)F)c(C)c2=O)c(F)cc1Cl
active: [9] 459 nM
inactive: [1] | [2] | [3] | [4] | [20] | [5] | [6] | [7] | [8] | [10] | [11] | [12] | [13] | [14] | [15] | [16] | [17] | [18] | [19]

CCCCOC(=O)C(C)Oc1ccc(Oc2ccc(C(F)(F)F)cn2)cc1 (stereo not drawn)
inactive: [1] | [2] | [3] | [4] | [20] | [5] | [6] | [8] | [9] | [10] | [11] | [12] | [13] | [14] | [15] | [16] | [17] | [18] | [19]

COC(=O)c1ccccc1C(=O)O
inactive: [1] | [2] | [3] | [4] | [5] | [6] | [8] | [9] | [10] | [11] | [12] | [13] | [14] | [15] | [16] | [17] | [18] | [19]

c1ccc(Nc2ccccc2)cc1
inactive: [1] | [2] | [3] | [4] | [5] | [8] | [9] | [10] | [11] | [12] | [13] | [14] | [15] | [16] | [17] | [18] | [19]
active: [6] 3.97 µM

CCCCOCCOCCOCc1cc2c(cc1CCC)OCO2
inactive: [1] | [2] | [3] | [4] | [5] | [6] | [8] | [9] | [10] | [11] | [12] | [13] | [14] | [15] | [16] | [17] | [18] | [19]

CSC(=O)c1cccc2nnsc12
inactive: [1] | [2] | [3] | [4] | [5] | [6] | [8] | [9] | [10] | [11] | [12] | [13] | [14] | [15] | [16] | [17] | [18] | [19]

CCOC(=O)C(C)Oc1ccc(Oc2cnc3cc(Cl)ccc3n2)cc1 (stereo not drawn)
inactive: [1] | [2] | [3] | [4] | [5] | [8] | [9] | [10] | [11] | [12] | [13] | [14] | [15] | [16] | [17] | [18] | [19]

CCNc1nc(N)nc(Cl)n1
inactive: [1] | [2] | [3] | [4] | [5] | [6] | [9] | [10] | [11] | [12] | [13] | [14] | [15] | [16] | [17] | [18]
active: [8] 10.9 µM | [19] 20 µM

CCOC(=O)NCCOc1ccc(Oc2ccccc2)cc1
inactive: [1] | [2] | [4] | [5] | [6] | [8] | [9] | [10] | [11] | [12] | [13] | [14] | [15] | [16] | [18] | [19]
active: [3] 15.7 µM | [17] 7.68 µM

O=C(O)C1(C(=O)Nc2ccc(Cl)cc2Cl)CC1
active: [3] 10.7 µM
inactive: [1] | [2] | [4] | [5] | [6] | [8] | [9] | [10] | [11] | [12] | [13] | [14] | [15] | [16] | [17] | [18] | [19]
